Experiment [1] can be described thus: qHTS assay to identify small molecule antagonists of the glucocorticoid receptor (GR) signaling pathway - cell viability counter screen (AID 720693). Note: nearly all actives have a fitted effect of over 55% in size.
The nature of experiment [2]: qHTS assay for identifying genotoxic compounds that show differential cytotoxicity against isogenic chicken DT40 cell lines with known DNA damage response pathways - wild type cell line (AID 743012). Note: nearly all actives have a fitted effect of over 60% in size. Note: potency is the fitted concentration of half-maximal effect. In a few lines: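 Luminescent ATP viability signal (CellTiter-Glo, 30 min RT) recorded after wild type DT40 cells were incubated with compounds for 40 h at 37 C/5% CO2.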

Experiment [3] can be described thus: qHTS assay for identifying genotoxic compounds that show differential cytotoxicity against isogenic chicken DT40 cell lines with known DNA damage response pathways - Rev3 mutant cell line (AID 743014). Note: nearly all actives have a fitted effect of over 55% in size. Note: potency is the fitted concentration of half-maximal effect.
Experiment [4] in a line: qHTS assay for identifying genotoxic compounds that show differential cytotoxicity against isogenic chicken DT40 cell lines with known DNA damage response pathways - Rad54/Ku70 mutant cell line (AID 743015). Note: nearly all actives have a fitted effect of over 60% in size. Note: potency is the fitted concentration of half-maximal effect.
The nature of experiment [5]: qHTS assay to identify small molecule antagonists of the androgen receptor (AR) signaling pathway - cell viability counter screen (AID 743033; note: nearly all actives have a fitted effect of over 45% in size; note: potency is the fitted concentration of half-maximal effect).
The nature of experiment [6]: qHTS assay to identify small molecule antagonists of the androgen receptor (AR) signaling pathway using the MDA cell line - cell viability counter screen (AID 743041; note: nearly all actives have a fitted effect of over 45% in size). In a few lines:
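qHTS viability read-out; MDA-kb2 AR-luc; R1881-stimulated; 16 h exposure at 37C, 0% CO2; CellTiter-Fluor, 30 min; fluorescence intensity.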

Experiment [7] addresses Androgen receptor (Homo sapiens) (UniProt P10275). The experiment can be described thus: qHTS assay to identify small molecule antagonists of the androgen receptor (AR) signaling pathway (AID 743035; active = well fitted inhibition curve with a large enough effect in the signal ratio in the repeat runs, not every such curve was filed as active; the % refers to the signal ratio). In a few lines: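 Quantitative HTS of the Tox21 10K library used HEK293 AR-UAS-bla cells stimulated with R1881 alongside compound for 16 h at 37C, followed by beta-lactamase FRET detection (LiveBLAzer B/G, 2 h, RT).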

For experiment [8] the target is unchanged. The experiment can be described thus: qHTS assay to identify small molecule agonists of the androgen receptor (AR) signaling pathway (AID 743036; active = well fitted activation curve with a large enough effect in the signal ratio in the repeat runs, with a control signal flat, not every such curve was filed as active; the % refers to the signal ratio). In a few lines:
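Activation was read as beta-lactamase FRET signal from LiveBLAzer B/G substrate, added for 2 h at room temperature. Before that, GeneBLAzer AR-UAS-bla GripTite (HEK293) cells had 16 h compound exposure at 37C.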

Experiment [9] shares this target. The experiment can be described thus: qHTS assay to identify small molecule agonists of the androgen receptor (AR) signaling pathway using the MDA cell line (AID 743040; note: nearly all actives have a fitted effect of over 20% in size). In a few lines: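 Agonist activity is measured as luciferase luminescence in human MDA-kb2 cells whose MMTV reporter responds to both AR and GR. Compounds in DMSO incubate 16 h at 37C, 0% CO2, and ONE-Glo is read after 30 min.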

For experiment [10] the target is unchanged. The experiment can be described thus: qHTS assay to identify small molecule antagonists of the androgen receptor (AR) signaling pathway using the MDA cell line (AID 743042; note: nearly all actives have a fitted effect of over 55% in size). The method, boiled down:
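MDA-kb2 cells (human breast carcinoma, stably carrying an MMTV-luciferase reporter responsive to AR and GR) were plated at 3,000 cells/well and preincubated 5 hr at 37C, then given compound plus R1881 agonist for 16 h. ONE-Glo luminescence was read.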

“And” between values parts separate entries of the source, which are not always exact repeats. Identical values can stand only once. Records with an inconclusive call do not appear. Where a structure was tested more than once in an assay, its records may differ in their call. The source made the active and inactive calls. Unless noted, calls come from the whole dose curve; as a rule, active = well fitted curve in the direction sought with a large enough effect in the repeat runs; inconclusive = weak or mixed curves; inactive = no such curve, though single readings can be large; an effect the other way counts as inactive or inconclusive.

Results on 39 compounds are retold here after PubChem BioAssay (Tox21).

Sequence of Androgen receptor (Homo sapiens) (P10275 whole entry, looked up): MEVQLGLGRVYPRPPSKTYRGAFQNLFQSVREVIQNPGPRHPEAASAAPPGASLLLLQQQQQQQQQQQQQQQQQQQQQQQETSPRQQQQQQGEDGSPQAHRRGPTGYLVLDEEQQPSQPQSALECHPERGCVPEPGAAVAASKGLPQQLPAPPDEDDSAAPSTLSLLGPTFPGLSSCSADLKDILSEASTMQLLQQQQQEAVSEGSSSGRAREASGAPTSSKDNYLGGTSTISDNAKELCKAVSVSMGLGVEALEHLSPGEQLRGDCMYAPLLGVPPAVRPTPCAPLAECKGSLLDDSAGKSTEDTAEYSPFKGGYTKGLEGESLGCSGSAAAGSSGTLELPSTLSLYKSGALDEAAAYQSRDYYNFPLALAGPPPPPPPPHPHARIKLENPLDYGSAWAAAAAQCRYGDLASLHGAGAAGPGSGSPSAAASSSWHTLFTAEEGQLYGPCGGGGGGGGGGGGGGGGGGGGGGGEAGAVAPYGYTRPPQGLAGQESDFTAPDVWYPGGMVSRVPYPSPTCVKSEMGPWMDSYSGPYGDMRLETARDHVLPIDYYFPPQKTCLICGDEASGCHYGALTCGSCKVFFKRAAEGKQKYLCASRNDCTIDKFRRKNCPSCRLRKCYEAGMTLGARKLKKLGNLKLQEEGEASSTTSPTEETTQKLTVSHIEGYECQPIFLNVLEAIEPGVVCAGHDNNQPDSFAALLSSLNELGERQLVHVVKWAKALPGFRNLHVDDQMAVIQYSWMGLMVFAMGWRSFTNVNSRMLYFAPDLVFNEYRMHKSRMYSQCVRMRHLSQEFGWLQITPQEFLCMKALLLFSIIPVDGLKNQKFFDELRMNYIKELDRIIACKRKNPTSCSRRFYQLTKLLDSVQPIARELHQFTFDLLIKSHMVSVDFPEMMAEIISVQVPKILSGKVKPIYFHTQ

With `CCCCCCCCCCCCCCCO`, the compound was called inactive in experiment [1]. For the same compound, the Potency entry in experiment [2], in experiment [3], in [4], in [5] and in [6] was “inactive” in each case.
As to `CC(C)CC(=O)CC(C)C`, the call in [1] was inactive. Besides, the Potency entry in [2], in experiment [3], in [4], in experiment [5] and in experiment [6] was “inactive” throughout.
As to `C/C=C1/CC2C=CC1C2` (stereo unspecified), the call in [1] was inactive. In addition, the Potency entry in experiment [2], in experiment [3], in experiment [4], in experiment [5] and in experiment [6] was “inactive” each time.
Consider `O=S(=O)(O)c1ccc2ccccc2c1`, for which the outcome in [1] was inactive. Moreover, the Potency result in [2] was “inactive and 54.6 µM (active)”; in [3] it was “inactive and 43.4 µM (active)”; in [4], “inactive and 54.6 µM (active)”. Besides, the Potency entry in experiment [5] and in experiment [6] was “inactive” in each case.
For the compound `O=C(O)c1ccc2c(c1)C(=O)OC2=O`, the compound was called inactive in experiment [1], in experiment [7] and in [10]. The Potency entry in [2], in experiment [3], in experiment [4], in experiment [5], in [8] and in experiment [9] was “inactive” throughout. Also, the Potency result in experiment [6] is “inactive”.
Consider `CCCCCCCC(=O)OC`, for which the compound was classed as inactive in experiment [1]. Further, the Potency entry in experiment [2], in experiment [3], in experiment [4], in experiment [5] and in experiment [6] was “inactive” each time.
For the compound `CC(=O)CC(=O)Nc1ccccc1C`, the result in experiment [1] was inactive. The Potency entry in experiment [2], in experiment [3], in [4], in experiment [5] and in experiment [6] was “inactive” throughout.
Regarding `COc1cc(Cc2cnc(N)nc2N)cc(OC)c1OC`, the compound was called inactive in experiment [1]. For the same compound, the Potency entry in [2], in [3], in experiment [4], in experiment [5] and in [6] was “inactive” throughout.
As for `N[C@@H](Cc1cc(I)c(Oc2cc(I)c(O)c(I)c2)c(I)c1)C(=O)O`, the outcome in experiment [1] was inactive. The Potency result in experiment [2], in [3], in experiment [4], in experiment [5] and in experiment [6] was “inactive” in each case.
Turning to `C=C(C)C(=O)O[C@H]1C[C@@H]2CC[C@@]1(C)C2(C)C`, in [1], the result was inactive. Besides, the Potency entry in experiment [2], in experiment [3], in [4], in experiment [5] and in [6] was “inactive” throughout.
For `OCc1cccnc1`, in experiment [1], the call was inactive. In addition, the Potency entry in experiment [2], in [3], in experiment [4], in experiment [5] and in experiment [6] was “inactive” in each case.
On to `O=C(O)c1cc(O)c(O)c(O)c1`, for which the result in [1] was inactive. Also, the Potency in experiment [2] was 26.6 µM (active) and 30.9 µM (active); in experiment [3] it was 26.6 µM (active) and 24.6 µM (active); in [4], 27.6 µM (active). The Potency result in experiment [5] and in [6] was “inactive” throughout.
Regarding `CC(=O)Nc1ccccc1`, the outcome in [1] was inactive. The Potency result in experiment [2], in experiment [3], in [4], in experiment [5] and in experiment [6] was “inactive” in each case.
As to `CCCCCCCCC/C=C/CC1CC(=O)OC1=O` (stereo unspecified), the call in [1] was inactive. Further, the Potency result in experiment [2], in [4], in [5] and in experiment [6] was “inactive” each time. Besides, the Potency in experiment [3] is 48.6 µM (active).
Take `CC(C)(C)[C@@H](O)[C@@H](Cc1ccc(Cl)cc1)n1cncn1`: in [1], the call was inactive. Moreover, the Potency result is “inactive and 48.5 µM (active)” in [2]; 30.6 µM (active) in experiment [3]; 61.1 µM (active) in experiment [4]. In addition, the Potency entry in experiment [5] and in experiment [6] was “inactive” in each case.
Regarding `CCCCC(CC)COC(=O)CS` (stereo unspecified), in experiment [1], the compound was called inactive. In addition, the Potency entry in experiment [2], in experiment [3], in experiment [5] and in [6] was “inactive” in each case. The Potency entry in experiment [4] was “inactive and 61.1 µM (active)”.
As to `CCC(O)OC(O)CC` (stereo unspecified), in experiment [1], the result was inactive. Besides, the Potency entry in experiment [2], in experiment [3], in experiment [4], in experiment [5] and in experiment [6] was “inactive” in each case.
Take `c1ccc(OCCOc2ccccc2)cc1`: in [1], the outcome was inactive. Also, the Potency result in [2], in experiment [3], in [4], in [5] and in experiment [6] was “inactive” throughout.
Regarding `O=C(O)[C@H](O)[C@@H](O)[C@H](O)[C@H](O)CO`, the call in experiment [1] was inactive. Moreover, the Potency result in experiment [2], in experiment [3], in [4], in experiment [5] and in experiment [6] was “inactive” throughout.
On to `COc1ccc(NC(C)=O)cc1N`, for which the call in experiment [1] was inactive. For the same compound, the Potency entry in experiment [2], in [3], in experiment [4], in experiment [5] and in [6] was “inactive” throughout.
Turning to `Cc1ccc(N(C)C)cc1`, the call in [1], in experiment [7] and in experiment [10] was inactive. The Potency result in experiment [2], in [3], in experiment [4], in experiment [5], in experiment [8] and in experiment [9] was “inactive” in each case. Besides, the Potency entry in experiment [6] was “inactive”.
For the compound `CCC(O)OCCCOC` (stereo unspecified), the compound was called inactive in experiment [1]. Besides, the Potency entry in [2], in experiment [3], in [4], in [5] and in experiment [6] was “inactive” each time.
Turning to `CC(C)(N)CO`, the compound was classed as inactive in experiment [1]. The Potency entry in [2], in experiment [3], in [4], in experiment [5] and in experiment [6] was “inactive” throughout.
Consider `CCCCCC1=CCCC1=O`, for which the outcome in experiment [1] was inactive. In addition, the Potency entry in [2], in [3], in experiment [4], in experiment [5] and in experiment [6] was “inactive” throughout.
As to `CC1=CC(=O)NS(=O)(=O)O1`, in [1], the compound was classed as inactive. Moreover, the Potency entry in experiment [2], in experiment [3], in [4], in experiment [5] and in experiment [6] was “inactive” each time.
On to `Cc1cc(C)c(C)cc1C`, for which, in [1], the outcome was inactive. Also, the Potency entry in experiment [2], in [3], in experiment [4], in experiment [5] and in [6] was “inactive” in each case.
As for `CCCCCOC(C)=O`, the result in experiment [1] was inactive. Moreover, the Potency result in experiment [2], in experiment [4], in [5] and in experiment [6] was “inactive” in each case. Further, the Potency entry in [3] was “inactive and 68.6 µM (active)”.
Turning to `O=c1[nH]nnc2ccccc12`, in experiment [1], the compound was classed as inactive. Besides, the Potency result in [2], in experiment [3], in [4], in [5] and in experiment [6] was “inactive” each time.
On to `CN(C)CCC(c1ccccc1)c1ccccn1` (stereo unspecified), for which the compound was classed as inactive in experiment [1]. Also, the Potency result in experiment [2], in [3], in experiment [4], in experiment [5] and in experiment [6] was “inactive” throughout.
Take `CCCCCCCCCCCCc1ccccc1`: in [1], the call was inactive. The Potency result in [2], in experiment [3], in experiment [4], in experiment [5] and in experiment [6] was “inactive” throughout.
For `CC[C@H](C)C(=O)O[C@H]1C[C@@H](C)C=C2C=C[C@H](C)[C@H](CC[C@@H]3C[C@@H](O)CC(=O)O3)[C@H]21`, the call in [1] was inactive. Further, the Potency is 53.1 nM (active) and 5.52 µM (active) and 682 nM (active) in experiment [2]; 8.4 nM (active) and 391 nM (active) and 3.8 nM (active) in experiment [3]; 53.1 nM (active) and 2.77 µM (active) and 136 nM (active) in experiment [4]; 31.3 µM (active) and inactive in experiment [5]. Besides, in experiment [6], the Potency result is “inactive”.
Turning to `CCCCCCCCCCCCS`, the call in [1] was inactive. Moreover, the Potency entry in experiment [2], in [3], in experiment [4], in [5] and in experiment [6] was “inactive” in each case.
Turning to `CC(O)COCC(C)O` (stereo unspecified), the compound was classed as inactive in [1]. Besides, the Potency entry in experiment [2], in experiment [3], in experiment [4], in [5] and in experiment [6] was “inactive” throughout.
Turning to `CCOC(=O)NNc1nncc2ccccc12`, the result in [1] was inactive. Also, the Potency entry in [2], in [3], in experiment [4], in [5] and in experiment [6] was “inactive” throughout.
As for `CN(C)CCC(c1ccc(Cl)cc1)c1ccccn1` (stereo unspecified), in experiment [1], the outcome was inactive. The Potency entry in experiment [2], in experiment [3], in experiment [4], in [5] and in experiment [6] was “inactive” each time.
Regarding `C[Si](O[Si](C)(C)C)O[Si](C)(C)C`, the compound was called inactive in experiment [1], in [7] and in experiment [10]. In addition, the Potency result in experiment [2], in [3], in [4], in [5], in [8] and in experiment [9] was “inactive” in each case. For the same compound, the Potency result in experiment [6] was “inactive”.
As for `O=c1[nH]c(=O)n([C@H]2CCCO2)cc1F`, in experiment [1], the compound was called inactive. In addition, the Potency entry in [2], in experiment [3], in experiment [4], in [5] and in experiment [6] was “inactive” each time.
Take `O=S1(=O)CC=CC1`: the call in experiment [1] was inactive. The Potency entry in experiment [2], in experiment [3], in experiment [4], in experiment [5] and in [6] was “inactive” throughout.
On to `O=C(O)CCCC[C@@H]1SC[C@@H]2NC(=O)N[C@@H]21`, for which, in [1], the result was inactive. In addition, the Potency result in experiment [2], in experiment [3], in experiment [4], in experiment [5] and in [6] was “inactive” each time.
